# Results as given in PubChem BioAssay AID1159580 (chemical genetic matrix, 2015).
# Among all 5,500 compounds or so, about 2,000 (36%) were called active. Inconclusive results (about 18%) are left out. The list shows a part of the results. Values without a mark were called inactive. No stated cut-off is given here; in the data, active means normalized growth mostly below about 0.91 (no sharp cut-off); inconclusive means no clear call, values can overlap the other calls; inactive means mostly above about 0.92.
# Assay: chemical genetic growth profiling, strain panel (AID 1159580);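 further: tested at 20 µM; growth read once vehicle control cultures reached saturation at 30 °C; 1 = growth at the plate median or of vehicle wells; lower values mean less growth of the strain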
# Details: S. cerevisiae deletion strains, growth OD
compound,measurement,setting,value
Nc1ccccc1C(=O)Nc1cc(C(F)(F)F)cc(C(F)(F)F)c1,normalized growth,"locus YAR019C, strain CDC15, active compounds read low",0.957
same,normalized growth,"locus YBL105C, strain PKC1, active compounds read low",0.973
same,normalized growth,"locus YBR135W, strain CKS1, active compounds read low",0.985
same,normalized growth,"locus YBR136W, strain MEC1, active compounds read low",0.946
same,normalized growth,"locus YBR160W, strain CDC28, active compounds read low",0.982
same,normalized growth,"locus YDL017W, strain CDC7, active compounds read low",0.978
same,normalized growth,"locus YDL028C, strain MPS1, active compounds read low",0.943
same,normalized growth,"locus YDL101C, strain DUN1, active compounds read low",0.937
same,normalized growth,"locus YDL108W, strain KIN28, active compounds read low",0.969
same,normalized growth,"locus YDL132W, strain cdc53, active compounds read low",0.967
same,normalized growth,"locus YDL214C, strain PRR2, active compounds read low",1
same,normalized growth,"locus YDR052C, strain DBF4, active compounds read low",0.97
same,normalized growth,"locus YDR054C, strain cdc34, active compounds read low",0.96
same,normalized growth,"locus YDR226W, strain ADK1, active compounds read low",0.976
same,normalized growth,"locus YDR477W, strain SNF1, active compounds read low",0.992
same,normalized growth,"locus YER123W, strain YCK3, active compounds read low",0.957
same,normalized growth,"locus YER133W, strain GLC7, active compounds read low",1.01
same,normalized growth,"locus YFL009W, strain cdc4, active compounds read low",0.968
same,normalized growth,"locus YFL029C, strain CAK1, active compounds read low",0.944
same,normalized growth,"locus YFR003C, strain YPI1, active compounds read low",0.984
same,normalized growth,"locus YFR019W, strain FAB1, active compounds read low",0.986
same,normalized growth,"locus YFR028C, strain CDC14, active compounds read low",0.974
same,normalized growth,"locus YGR040W, strain KSS1, active compounds read low",1.01
same,normalized growth,"locus YGR052W, strain FMP48, active compounds read low",0.921
same,normalized growth,"locus YGR092W, strain DBF2, active compounds read low",0.961
same,normalized growth,"locus YHR030C, strain SLT2, active compounds read low",0.855
same,normalized growth,"locus YHR079C, strain IRE1, active compounds read low",0.836
same,normalized growth,"locus YHR082C, strain KSP1, active compounds read low",0.851
same,normalized growth,"locus YHR205W, strain SCH9, active compounds read low",0.816
same,normalized growth,"locus YIL147C, strain SLN1, active compounds read low",0.946
same,normalized growth,"locus YJL095W, strain BCK1, active compounds read low",0.844
same,normalized growth,"locus YJL128C, strain PBS2, active compounds read low",0.914
same,normalized growth,"locus YJL157C, strain FAR1, active compounds read low",1.01
same,normalized growth,"locus YJR016C, strain ILV3, active compounds read low",0.943
same,normalized growth,"locus YJR066W, strain TOR1 (second series), active compounds read low",0.997
same,normalized growth,"locus YJR066W, strain TOR1, active compounds read low",0.903
same,normalized growth,"locus YKL048C, strain ELM1, active compounds read low",0.949
same,normalized growth,"locus YKL067W, strain YNK1, active compounds read low",0.978
same,normalized growth,"locus YKL101W, strain HSL1, active compounds read low",0.957
same,normalized growth,"locus YKL193C, strain SDS22, active compounds read low",0.955
same,normalized growth,"locus YKL203C, strain TOR2, active compounds read low",1.06
same,normalized growth,"locus YLR113W, strain HOG1, active compounds read low",0.762 (active)
same,normalized growth,"locus YLR133W, strain CKI1, active compounds read low",0.934
same,normalized growth,"locus YLR403W, strain SFP1, active compounds read low",1.02
same,normalized growth,"locus YML070W, strain DAK1, active compounds read low",0.933
same,normalized growth,"locus YMR001C, strain CDC5, active compounds read low",0.975
same,normalized growth,"locus YMR205C, strain PFK2 (second series), active compounds read low",0.947
same,normalized growth,"locus YMR277W, strain FCP1, active compounds read low",0.952
same,normalized growth,"locus YNL006W, strain LST8, active compounds read low",0.937
same,normalized growth,"locus YNL020C, strain ARK1, active compounds read low",0.945
same,normalized growth,"locus YNL161W, strain CBK1, active compounds read low",0.971
same,normalized growth,"locus YNL183C, strain NPR1, active compounds read low",0.871
same,normalized growth,"locus YNL207W, strain RIO2, active compounds read low",0.963
same,normalized growth,"locus YNL222W, strain SSU72, active compounds read low",0.977
same,normalized growth,"locus YNL307C, strain MCK1 (second series), active compounds read low",0.941
same,normalized growth,"locus YOL078W, strain AVO1, active compounds read low",0.961
same,normalized growth,"locus YOL136C, strain PFK27, active compounds read low",0.956
same,normalized growth,"locus YOR061W, strain CKA2, active compounds read low",0.99
same,normalized growth,"locus YOR119C, strain RIO1, active compounds read low",0.981
same,normalized growth,"locus YOR231W, strain MKK1, active compounds read low",0.87
same,normalized growth,"locus YOR329C, strain SCD5, active compounds read low",0.969
same,normalized growth,"locus YPL031C, strain PHO85, active compounds read low",0.991
same,normalized growth,"locus YPL153C, strain RAD53, active compounds read low",0.987
same,normalized growth,"locus YPL204W, strain HRR25, active compounds read low",0.976
same,normalized growth,"locus YPL209C, strain IPL1, active compounds read low",0.952
same,normalized growth,"locus YPL256C, strain CLN2, active compounds read low",0.781 (active)
same,normalized growth,"locus YPR025C, strain CCL1, active compounds read low",0.985
same,normalized growth,"locus YPR106W, strain ISR1, active compounds read low",0.934
same,normalized growth,"locus YPR111W, strain DBF20, active compounds read low",0.946
same,normalized growth,"strain NNK1, active compounds read low",0.93
same,normalized growth,"strain TSCII, active compounds read low",0.974
